# Reference: PubChem BioAssay
# Calls of active or inactive are those of the source.
# Key:
# [1] = optical density shifts of acrAB sulA E. coli – strain DRC41, OD650, 48 h, E. coli filamentation inducer project, primary screen (AID 1152); details: higher = more signal, called active from +8 up or from −8 down;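 also: E. coli MC1000 strain DRC41 lacking acrAB efflux pump and sulA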
# [2] = probe aLefty1 binding on compound microarray – biochemical, small-molecule microarray, 635/667 nm fluorescence, primary screen (AID 1153); details: higher = more signal;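 also: score merges spot fluorescence with signal-to-noise ratio from the scanned slide images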
# [3] = plasmodial surface anion channel blockers, osmotic lysis – cell-based, P. falciparum Indochina, OD700, 1 h, primary screen (AID 1154); details: P. falciparum Indochina infected RBC osmotic lysis, higher = more signal, called active from +8 up or from −8 down
# [4] = plasmodial surface anion channel blockers, osmotic lysis – cell-based, P. falciparum Indochina, OD700, 2 h, primary screen (AID 1155);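 also: lysis reports solute entry through the parasite surface anion channel PSAC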; details: P. falciparum Indochina infected erythrocytes, higher = more signal, called active from +8 up or from −8 down
# [5] = changes in parasitized red cell lysis, either direction – P. falciparum Indochina, OD700, 3 h, PSAC antagonist project, primary screen (AID 1156); details: P. falciparum-infected erythrocytes, osmotic lysis, higher = more signal, called active from +8 up or from −8 down
# [6] = plasmodial surface anion channel blockers, osmotic lysis – cell-based, P. falciparum Indochina, OD700, 18 h, primary screen (AID 1157); details: P. falciparum Indochina infected erythrocytes, osmotic lysis OD700, 18 h; higher = more signal, called active from +8 up or from −8 down
# [7] = S6 kinase pathway phospho-S6 level changes – cell-based, A549, cytoblot, luminescence, serum-stimulated, primary screen (AID 1158); details: 5 h, higher = more signal;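 also: serum-stimulated A549 lung adenocarcinoma cells; signal is phosphorylated S6 detected by cytoblot immunostaining with HRP secondary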
# [8] = biological target: NADPH oxidase 2 (Homo sapiens) (UniProt P04839); test: compounds shifting NOX2 Amplex Red fluorescence – cell-based, HEK293-NOX2, PMA-stimulated, NOX inhibitor project, primary screen (AID 1159); details: 45 min, higher = more signal, called active from +8 up or from −8 down; also: test concentration not given here
# Sequence of NADPH oxidase 2 (Homo sapiens) (P04839 whole entry, looked up): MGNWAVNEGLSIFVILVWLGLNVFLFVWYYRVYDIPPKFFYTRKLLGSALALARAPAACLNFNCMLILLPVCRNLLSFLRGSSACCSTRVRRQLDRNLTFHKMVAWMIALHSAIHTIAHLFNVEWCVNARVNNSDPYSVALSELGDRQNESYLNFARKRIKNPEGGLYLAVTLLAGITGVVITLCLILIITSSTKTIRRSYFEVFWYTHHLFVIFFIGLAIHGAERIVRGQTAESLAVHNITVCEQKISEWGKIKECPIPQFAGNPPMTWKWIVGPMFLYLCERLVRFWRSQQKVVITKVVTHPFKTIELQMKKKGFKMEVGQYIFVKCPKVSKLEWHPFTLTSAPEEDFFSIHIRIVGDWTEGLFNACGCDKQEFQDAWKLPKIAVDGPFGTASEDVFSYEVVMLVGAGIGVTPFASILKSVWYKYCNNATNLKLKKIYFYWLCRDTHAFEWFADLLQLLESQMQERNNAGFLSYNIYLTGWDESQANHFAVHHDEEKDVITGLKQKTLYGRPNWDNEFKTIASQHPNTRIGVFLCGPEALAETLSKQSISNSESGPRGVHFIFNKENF
# [9] = biological target: NADPH oxidase 4 (Homo sapiens) (UniProt Q9NPH5); test: compounds shifting NOX4 Amplex Red fluorescence – cell-based, HEK293-NOX4, tetracycline-induced, NOX inhibitor project, primary screen (AID 1160); details: HEK293-NOX4, Amplex Red H2O2 fluorescence, 45 min; higher = more signal, called active from +8 up or from −8 down
# Sequence of NADPH oxidase 4 (Homo sapiens) (Q9NPH5 whole entry, looked up): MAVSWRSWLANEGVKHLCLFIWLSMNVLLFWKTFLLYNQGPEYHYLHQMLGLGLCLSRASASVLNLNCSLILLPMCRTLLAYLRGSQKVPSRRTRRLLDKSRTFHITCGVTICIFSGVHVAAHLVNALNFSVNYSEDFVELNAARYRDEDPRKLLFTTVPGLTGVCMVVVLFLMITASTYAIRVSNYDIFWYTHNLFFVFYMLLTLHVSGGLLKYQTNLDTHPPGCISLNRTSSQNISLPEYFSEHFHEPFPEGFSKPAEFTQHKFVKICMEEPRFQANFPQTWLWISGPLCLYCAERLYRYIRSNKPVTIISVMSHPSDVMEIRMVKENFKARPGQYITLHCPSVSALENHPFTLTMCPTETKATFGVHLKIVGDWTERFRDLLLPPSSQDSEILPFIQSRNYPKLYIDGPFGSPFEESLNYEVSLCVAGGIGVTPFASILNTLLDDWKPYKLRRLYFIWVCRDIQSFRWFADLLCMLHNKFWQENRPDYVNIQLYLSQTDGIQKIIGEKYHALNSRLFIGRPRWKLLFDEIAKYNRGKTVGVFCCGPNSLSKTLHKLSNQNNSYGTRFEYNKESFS
# [10] = biological target: NADPH oxidase 5 (Homo sapiens) (UniProt Q96PH1); test: compounds shifting NOX5 Amplex Red fluorescence – cell-based, HEK293-NOX5, NOX inhibitor project, primary screen (AID 1161); details: HEK293-NOX5, ionomycin, 45 min, higher = more signal
# Sequence of NADPH oxidase 5 (Homo sapiens) (Q96PH1 whole entry, looked up): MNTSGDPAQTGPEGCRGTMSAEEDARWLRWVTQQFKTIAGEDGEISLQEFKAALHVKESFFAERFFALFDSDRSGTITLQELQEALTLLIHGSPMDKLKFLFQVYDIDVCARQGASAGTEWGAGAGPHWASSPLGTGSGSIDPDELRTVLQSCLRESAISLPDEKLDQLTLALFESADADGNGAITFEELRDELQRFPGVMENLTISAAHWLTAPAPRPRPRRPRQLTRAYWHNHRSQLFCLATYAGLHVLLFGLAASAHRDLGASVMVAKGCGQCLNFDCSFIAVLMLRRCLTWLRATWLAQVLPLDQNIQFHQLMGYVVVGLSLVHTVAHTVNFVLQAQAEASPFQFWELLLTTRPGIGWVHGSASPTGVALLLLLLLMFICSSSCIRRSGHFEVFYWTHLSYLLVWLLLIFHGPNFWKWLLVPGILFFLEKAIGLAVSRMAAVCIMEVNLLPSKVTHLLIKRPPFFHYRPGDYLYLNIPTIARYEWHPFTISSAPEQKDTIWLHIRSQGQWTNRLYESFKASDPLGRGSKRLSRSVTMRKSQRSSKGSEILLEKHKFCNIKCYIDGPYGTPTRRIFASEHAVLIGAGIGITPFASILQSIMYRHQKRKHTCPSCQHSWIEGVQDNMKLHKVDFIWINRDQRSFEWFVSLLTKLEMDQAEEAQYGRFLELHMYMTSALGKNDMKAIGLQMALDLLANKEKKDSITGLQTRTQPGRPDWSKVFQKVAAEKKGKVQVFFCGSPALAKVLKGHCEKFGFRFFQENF
# [11] = compound effects on lung adenocarcinoma cell viability – A549, calcein-AM fluorescence, 48 h, basal, profiling panel (AID 1162); details: higher = more signal; also: test concentration not given here
# [12] = compound effects on differentiated 3T3-L1 adipocyte viability – cell-based, 3T3-L1 adipocytes, calcein-AM fluorescence, 48 h, basal, profiling panel (AID 1163); details: 3T3-L1 adipocytes viability, higher = more signal; also: test concentration not given here
# [13] = compound effects on hepatocellular carcinoma cell viability – HepG2, calcein-AM fluorescence, 48 h, basal, profiling panel (AID 1164); details: higher = more signal; also: test concentration not given here
# [14] = compound effects on multiple myeloma cell viability – MM1S, calcein-AM fluorescence, 48 h, basal, profiling panel (AID 1165); details: higher = more signal;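 also: viability of MM1S multiple myeloma cells under basal unstimulated conditions; test concentration not given here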
# [15] = calcein-AM signal in unstimulated myeloma cells – cell-based, calcein-AM fluorescence, 48 h, PK04 Diversity Set, profiling panel (AID 1166); details: RPMI8226 myeloma viability, higher = more signal;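 also: cells grown under basal conditions without added stimulus; test concentration not given here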
# [16] = JC-1 mitochondrial signal, unstimulated HepG2 cells – cell-based, JC-1 fluorescence, 24 h, 100 nL compound, profiling panel (AID 1167); details: HepG2 mitochondrial potential, higher = more signal; also: test concentration not given here
# [17] = JC-1 mitochondrial signal, unstimulated adipocytes – cell-based, JC-1 fluorescence, 3T3-L1 adipocytes, 24 h, 100 nL compound, profiling panel (AID 1168); details: JC-1 mitochondrial fluorescence, higher = more signal, called active from +8 up or from −8 down; also: test concentration not given here
# [18] = JC-1 mitochondrial signal, unstimulated myeloma cells – cell-based, JC-1 fluorescence, RPMI8226, 24 h, 100 nL compound, profiling panel (AID 1169); details: JC-1 mitochondrial potential fluorescence, higher = more signal; also: test concentration not given here
# [19] = JC-1 mitochondrial signal, unstimulated MM1S myeloma – cell-based, JC-1 fluorescence, 24 h, 100 nL compound, profiling panel (AID 1170); details: MM1S mitochondrial potential, higher = more signal; also: test concentration not given here
# [20] = resazurin metabolic signal in A549 cells – cell-based, resazurin fluorescence, 24 h, PK04 Diversity Set, profiling panel (AID 1171); details: A549 viability, higher = more signal, called active from +8 up or from −8 down; also: test concentration not given here
Structure (SMILES),z-score [1],composite z-score [2],z-score [3],z-score [4],z-score [5],z-score [6],z-score [7],z-score [8],z-score [9],z-score [10],z-score [11],z-score [12],z-score [13],z-score [14],z-score [15],z-score [16],z-score [17],z-score [18],z-score [19],z-score [20]
[N-]=[N+]=Nc1ccccc1[C@@H]1OC(c2ccc(OCCCO)cc2)=N[C@]1(CCS(=O)(=O)c1ccccc1)C(=O)NCc1ccccc1,0.871 (inactive),1.01,28 (active),23.5 (active),1.29 (inactive),4.33 (inactive),-0.309,-1.86 (inactive),0.642 (inactive),1.15,0.282,0.803,0.82,-0.723,-0.185,0.136,3.88 (inactive),-1.03,-0.856,-0.725 (inactive)
C=C(/C(=C/C[C@@H](OC(=O)c1ccncc1)c1ccccc1OCCO)c1cnc2ccccc2c1)C(C)C,-0.592 (inactive),0.454,10 (active),4.55 (inactive),-1.59 (inactive),1.44 (inactive),-0.174,-2.57 (inactive),-1.11 (inactive),-2.56,-0.36,-0.368,-3.15,-3.1,-2.45,0.76,-0.19 (inactive),0.14,1.08,-1.15 (inactive)
C=CCN1C(=O)[C@@]2(O[C@@H](CCn3cc([C@H](O)c4ccccc4)nn3)[C@H]([Si](C)(C)c3ccc(OC)cc3)[C@H]2C)c2cc(NC(=O)c3ccc(OC)cc3)ccc21,0.55 (inactive),-0.0016,6.81 (inactive),1.77 (inactive),1.39 (inactive),1.38 (inactive),0.689,0.106 (inactive),0.863 (inactive),0.583,-0.219,-0.143,-0.671,-1.84,-1.69,-0.117,-1.06 (inactive),-0.991,-0.641,-2.43 (inactive)
NC(=O)NCC#Cc1ccc2c(c1)[C@]1(C(=O)N2)[C@H](c2ccc(O)cc2)N2[C@H](c3ccccc3)[C@H](c3ccccc3)OC(=O)[C@H]2[C@@H]1C(=O)NC[C@H](O)c1ccccc1,0.578 (inactive),-0.316,-0.0501 (inactive),0.647 (inactive),0.223 (inactive),0.363 (inactive),-0.328,0.251 (inactive),-0.258 (inactive),-0.0927,0.544,0.192,-0.0875,-0.106,0.0231,0.163,-0.0491 (inactive),-0.888,0.481,0.716 (inactive)
